Giardia FBPA inh-1 – inhibitors of Giardia lamblia fructose-1,6-bisphosphate aldolase | A8B2U2 | purified Giardia FBPA | Potency, µM (doses to about 59.6 µM), most hits filed as inhibitors | 0.71% of 290,000 active | AID 2451; further: nearly all actives have a fitted effect of over 55% in size
Target sequence (A8B2U2 whole entry, looked up): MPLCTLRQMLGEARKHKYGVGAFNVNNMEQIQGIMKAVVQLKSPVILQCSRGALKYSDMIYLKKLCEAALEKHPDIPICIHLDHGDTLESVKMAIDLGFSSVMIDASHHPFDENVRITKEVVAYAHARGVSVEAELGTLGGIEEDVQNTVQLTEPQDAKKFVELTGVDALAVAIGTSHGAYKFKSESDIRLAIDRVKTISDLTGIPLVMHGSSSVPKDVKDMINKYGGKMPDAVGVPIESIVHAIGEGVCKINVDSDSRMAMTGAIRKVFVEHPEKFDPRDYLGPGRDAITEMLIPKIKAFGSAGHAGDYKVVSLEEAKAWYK
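40 nM FBPA preincubated 10 min at RT with compound (up to 57.5 uM final), then substrate plus GAPDH/TPI/NAD/arsenate coupling and diaphorase/resazurin added. Fluorescence read after 20 min at RT, 525/598 nm.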
Sm TGR block – S. mansoni TGR enzyme inhibition; 3% of 360,000 active; Potency, µM (highest dose often 114 µM), hits mostly inhibitors; AID 485364; Q962Y6; purified TGR, DTNB reduction, TNB absorbance 405 nm; further: nearly all actives have a fitted effect of over 60% in size
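TGR 20 nM + NADPH 100 uM (dispensed conc.), cpd preinc 15 min RT; start with NADPH (500 uM addition) then DTNB (15 mM addition). Kinetic TNB absorbance, 405 nm filter. Four-parameter Hill fit across titration.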
RE007 growth inh – less growth of the S. pombe RE007 Vpr strain | S. pombe RE007 Vpr strain, BacTiter-Glo ATP luminescence, 24 h | Potency, µM (top dose mostly 92.2 µM), hits mostly inhibitors | 0.21% of 360,000 active; active means well fitted falling curve with a large enough effect; inconclusive means small, poorly fitted or top-dose-only effect; inactive means no such curve, though single readings can be large or run the other way; further: nearly all actives have a fitted effect of over 50% in size
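Fission yeast strain RE007, carrying one chromosomally integrated HIV-1 vpr copy, was seeded at OD 0.01 in PMG+AL medium with 23 nL pinned compound. After 24 h at 30 °C and 99% humidity, viability was read by BacTiter-Glo luminescence.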
TbPYK inhibitor – blocks Trypanosoma brucei pyruvate kinase; Q57TT1; TbPYK enzyme, Kinase-Glo Plus ATP luminescence, 45 min; Potency, µM (doses to about 76.8 µM), actives largely listed as inhibitors; 0.12% of 410,000 active; further: nearly all actives have a fitted effect of over 50% in size
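Quantitative HTS: titrated library compounds versus trypanosomal pyruvate kinase in TEA buffer (pH 7.2) containing KCl, MgCl2, BSA and Tween-20. Reactions were initiated with ADP, 130 uM final. Kinase-Glo Plus luminescence was read after 45 min at RT.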
LmPK inhibitor – blocks Leishmania mexicana pyruvate kinase activity | Q27686 | purified LmPK, Kinase-Glo ATP luminescence, 1 h | Potency, µM (top dose mostly 57.5 µM), usual class: inhibitors | 0.37% of 290,000 active | AID 1721
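ATP generated from ADP (0.1 mM) and PEP (0.5 mM) by 0.1 nM LmPK over 1 h at room temperature (pH 7.2 imidazole buffer) was detected by coupled luciferase luminescence. Values were normalized to uninhibited and no-enzyme wells.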
Giardia growth – Giardia lamblia growth inhibition; shares compounds with Giardia FBPA inh-1; Giardia lamblia trophozoite growth inhibition; Potency, µM (series often up to 57.5 µM), hits mostly inhibitors; 5% of 1,500 active;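 further: trophozoites exposed to compound for 48 h at 37 °C; nearly all actives have a fitted effect of over 70% in size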
Mammalian tox – counter-screen for Giardia aldolase inhibitors: mammalian cell toxicity; Potency, µM (titrated, usually from 57.5 µM), most hits filed as inhibitors; mammalian cell viability counter-screen, qHTS; shares compounds with Giardia FBPA inh-1; 4% of 1,500 active;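 further: Chinese hamster ovary cells used as mammalian cytotoxicity surrogate; viability measured as cellular ATP by luminescence; compound exposure lasted 48 h before reading; nearly all actives have a fitted effect of over 60% in size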
Giardia FBPA inh-2 – confirmation of Giardia fructose-bisphosphate aldolase inhibitors. purified Giardia aldolase enzyme activity, qHTS. shares compounds with Giardia FBPA inh-1. 5% of 1,500 active. AID 2787. Potency, µM (doses to about 57.5 µM), actives largely listed as inhibitors; further: nearly all actives have a fitted effect of over 45% in size
Rabbit aldolase – selectivity test for Giardia aldolase inhibitors: rabbit aldolase. shares compounds with Giardia FBPA inh-1. Rabbit muscle FBPA enzyme inhibition, selectivity counter-screen. Potency, µM (titrated, usually from 57.5 µM), usual class: inhibitors. 4% of 1,500 active. AID 2794; further: nearly all actives have a fitted effect of over 60% in size
Target sequence (P00883 whole entry, looked up): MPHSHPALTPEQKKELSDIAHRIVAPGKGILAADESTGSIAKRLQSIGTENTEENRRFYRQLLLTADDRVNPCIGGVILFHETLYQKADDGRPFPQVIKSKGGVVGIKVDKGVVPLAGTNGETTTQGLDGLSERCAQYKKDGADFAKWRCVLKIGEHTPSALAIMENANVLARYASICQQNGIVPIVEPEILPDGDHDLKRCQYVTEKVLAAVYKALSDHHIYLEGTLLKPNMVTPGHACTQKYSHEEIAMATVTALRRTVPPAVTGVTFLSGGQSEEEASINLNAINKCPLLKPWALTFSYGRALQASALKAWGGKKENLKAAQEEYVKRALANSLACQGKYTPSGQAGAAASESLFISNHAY
GAPDH coupling – counter-screen for Giardia aldolase inhibitors: GAPDH coupling enzyme | shares compounds with Giardia FBPA inh-1 | GAPDH coupling enzyme counterscreen, biochemical, qHTS | Potency, µM (top dose mostly 57.5 µM), hits mostly inhibitors | 6% of 1,500 active; further: nearly all actives have a fitted effect of over 55% in size
Numbers stand for hits; – = inactive; ? = inconclusive; · = no result shown; [ ] = remark or other dose. The list is not random: actives were taken first. Their share in the collection is about 3.3%. Unless noted, the call rests on the fitted dose curve; in most records, active means well fitted curve in the direction sought with a large enough effect; inconclusive means small, poorly fitted or top-dose-only effect, or another doubt; inactive means no such curve, though single readings can be large; an effect the other way counts as inactive or inconclusive.

SMILES | Giardia FBPA inh-1 | Sm TGR block | RE007 growth inh | TbPYK inhibitor | LmPK inhibitor | Giardia growth | Mammalian tox | Giardia FBPA inh-2 | Rabbit aldolase | GAPDH coupling
CC(C)(C)C(=O)NC(=S)Nc1cccc(C(=O)O)c1 | – | – | – | – | – | · | · | · | · | ·
CCN(CC)c1ccc(N=C2C(=O)Nc3ccccc32)cc1 | – | ? | – | ? | ? | – | – | 0.26µM | ? | 0.73µM
Brc1ccc(CN2CCN(Cc3c[nH]c4ccccc34)CC2)cc1 | 14µM | – | – | – | – | 20µM | – | – | – | –
CCOc1cc(C(=O)NC(=S)Nc2cccnc2)cc(OCC)c1OCC | 11µM | 50µM | – | – | – | –[10.4 µM] | – | – | – | –
CC1=NN(C(N)=S)C(=O)C1N=Nc1cccc(C(=O)O)c1 (configuration not stated) | ? | – | – | – | – | – | – | – | – | –
NNc1ccc(Cl)nn1 | 20µM | – | – | – | – | – | – | – | – | –
O=C(CNCc1cccs1)Nc1ccc(N2CCCCCC2)cc1 | 18µM | – | – | – | – | ? | – | – | – | –
CC1CCCC(C)N1CCNC(=O)CCn1nc(-c2ccccc2)ccc1=O (configuration not stated) | – | – | – | – | – | · | · | · | · | ·
CCOc1ccc(C(C)=O)cc1Cc1c(O)[nH]c(=S)[nH]c1=O | 22µM | – | – | – | – | – | – | – | – | –
COc1cc(/C=N\Nc2nncn2N)ccc1OC(C)=O | 25.1µM | ? | – | – | – | – | – | ? | ? | ?
COc1ccc2[nH]c3c(c2c1)CCNC3C (configuration not stated) | – | – | – | – | – | · | · | · | · | ·
CC(C)c1ccc2c(c1)C(=O)NC(C)(C)C2 | – | – | – | – | – | · | · | · | · | ·
COC(=O)c1cc(NC(=O)CC2C(=O)OCCN2Cc2ccccc2)cc(C(=O)OC)c1 (configuration not stated) | · | – | · | – | · | · | · | · | · | ·
CCOC(=O)Cc1csc(NC(=O)CCCc2ccccc2)n1 | 35.5µM | ? | – | – | – | – | – | – | – | –
COC(=O)c1scc(C)c1NC(=O)Nc1ccccc1 | – | – | – | – | – | · | · | · | · | ·
COCc1nnc(NC(=O)C2CC(=O)N(C3CCCCC3)C2)s1 (configuration not stated) | – | – | – | – | – | · | · | · | · | ·
NC(=NCc1ccc2c(c1)OCO2)NC(=O)c1ccccc1 | 1.41µM | · | – | – | – | – | – | – | – | –
Cc1ccccc1OCC(O)CN1CCN(CC(O)COc2ccccc2C)C(C)C1 (configuration not stated) | 14.1µM | – | – | – | – | – | – | – | – | –
Cc1ccc(CN2CCNC(=O)C2CC(=O)NC2CCCCCC2)o1 (configuration not stated) | – | ? | – | – | – | · | · | · | · | ·
O=C(CC1C(=O)OCCN1Cc1ccccc1)Nc1ccc(F)cc1 (configuration not stated) | · | ? | · | – | · | · | · | · | · | ·
CSc1cccc(NC(=O)COC(=O)C2(c3ccccc3)CC2)c1 | · | · | – | – | · | · | · | · | · | ·
CCOC(=O)c1c(NC(=O)c2cc(=O)c3c(C)cc(C)cc3o2)sc(C(C)=O)c1C | · | – | · | – | · | · | · | · | · | ·
S=c1nc[nH]c2c1[nH]c1ccc(Cl)cc12 | – | – | – | – | – | · | · | · | · | ·
CCN(c1ccccc1)S(=O)(=O)c1ccc(C(=O)Nc2nnc(C3CC3)o2)cc1 | 8.9µM | – | – | – | – | 45µM | – | – | – | –
CCOC(=O)Cc1csc(NS(=O)(=O)c2ccc(NC(C)=O)cc2)n1 | 14.1µM | – | – | – | – | – | – | – | – | –
SMILES | Giardia FBPA inh-1 | Sm TGR block | RE007 growth inh | TbPYK inhibitor | LmPK inhibitor | Giardia growth | Mammalian tox | Giardia FBPA inh-2 | Rabbit aldolase | GAPDH coupling
Cc1cc(N2CCC(C(=O)N(CC(C)C)CC(C)C)CC2)n2nc(C)c(-c3ccc(Cl)cc3)c2n1 | · | – | · | – | · | · | · | · | · | ·
COc1ccc(NC(=S)N(CCCN2CCC(C)CC2)Cc2cccs2)cc1Cl | 16µM | – | – | ? | – | –[10.4 µM] | – | – | – | –
CSc1nc(NCc2ccco2)c2sc3nc(C(C)C)c4c(c3c2n1)CC(C)(C)OC4 | – | ? | ? | – | – | · | · | · | · | ·
C/C(CS(=O)(=O)c1ccc(Cl)cc1)=N/NC(N)=S | 16µM | ? | – | – | – | –[10.4 µM] | – | – | – | –
Cc1ccc(CSC2=NCCN2C(=O)c2ccc(S(=O)(=O)N(C)C)cc2)cc1 | – | – | – | – | –[11.5 µM] | · | · | · | · | ·
Nc1nc(NCCOCCO)nc(NCC2CCCO2)c1[N+](=O)[O-] (configuration not stated) | – | – | – | – | – | · | · | · | · | ·
Cc1cccc(C(=O)NC2CCN(C(=O)Nc3ccccc3C)CC2)c1 | – | – | – | – | – | · | · | · | · | ·
Cc1cc(C)c(O)c(N)c1 | 20µM | 3.2µM | · | · | – | –[10.4 µM] | – | ? | ? | –
COc1cccc(NC(=O)CN(C)CC(=O)Nc2ccc(C)cc2Cl)c1 | 14µM | – | – | – | – | – | – | – | – | –
O=C1ON=C(c2ccccc2)/C1=C/c1ccc(O)c(O)c1 | 4µM | 5µM | · | – | ? | ? | – | – | – | –
O=C(Cn1nc(Cl)nc1Cl)c1ccccc1 | – | – | – | – | – | · | · | · | · | ·
Cc1ccc(NC(=S)c2ccncc2)c(C)c1 | 16µM | – | – | – | – | – | – | – | – | –
COc1ccc(OC)c(N(CC(=O)N2CCc3ccccc3C2)S(C)(=O)=O)c1 | – | – | – | – | – | · | · | · | · | ·
CCOc1cc(/C=N/Nc2nnc(C)n2N)ccc1O | 16µM | 50µM | – | – | – | – | – | ? | ? | ?
COCc1[nH]c(=S)c(C#N)cc1C(=O)OC | 15.8µM | 20µM | – | ? | – | – | – | – | – | –
NC(=S)NNc1c(F)c(F)c(F)c(F)c1F | 16µM | 40µM | ? | – | – | –[10.4 µM] | – | – | – | –
CCc1nnc(N/N=C/c2c(F)cccc2Cl)n1N | 20µM | – | – | – | – | – | – | – | – | –
O=C(NC(=S)Nn1cnnc1)c1ccc(F)cc1Cl | 14.1µM | – | – | – | – | – | – | – | – | –
CC1=NOC(=O)/C1=C\c1ccc(-c2ccc(Br)cc2C(=O)O)o1 | 5µM | – | – | – | – | – | – | – | – | –
CC1CN(CCOCCOc2ccccc2-c2ccccc2)CC(C)O1 (configuration not stated) | 11.2µM | ? | – | – | – | –[10.4 µM] | – | – | – | –

Source: PubChem (National Center for Advancing Translational Sciences (NCATS))
